Reference: the supplement of paper PMC3334620
The full ranking holds about 33,000 sequences; the median of “E-score (-0.5 to 0.5)” is about -0.032, and the highest 2% start at about 0.36. The full list was thinned out, with the highest values kept by preference.

Target: T1, Sko1 (UniProt Q02100)
T1 sequence: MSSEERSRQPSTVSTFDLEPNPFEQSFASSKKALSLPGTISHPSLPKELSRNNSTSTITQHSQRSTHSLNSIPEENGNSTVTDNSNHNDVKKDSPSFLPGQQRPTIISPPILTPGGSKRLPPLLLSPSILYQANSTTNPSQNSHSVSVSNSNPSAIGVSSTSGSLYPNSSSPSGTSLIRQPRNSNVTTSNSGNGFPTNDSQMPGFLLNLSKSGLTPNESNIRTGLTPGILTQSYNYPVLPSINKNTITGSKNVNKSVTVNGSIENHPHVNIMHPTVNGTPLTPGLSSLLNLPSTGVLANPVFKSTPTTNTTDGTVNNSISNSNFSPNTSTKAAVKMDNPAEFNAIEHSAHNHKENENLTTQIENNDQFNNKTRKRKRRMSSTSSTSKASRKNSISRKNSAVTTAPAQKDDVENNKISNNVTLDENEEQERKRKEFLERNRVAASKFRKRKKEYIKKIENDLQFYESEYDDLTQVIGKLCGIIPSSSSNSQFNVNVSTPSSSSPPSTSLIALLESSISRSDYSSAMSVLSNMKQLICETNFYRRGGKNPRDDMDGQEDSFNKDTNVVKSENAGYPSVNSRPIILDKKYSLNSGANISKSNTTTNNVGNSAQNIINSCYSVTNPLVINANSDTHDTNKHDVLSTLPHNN
Assay: PBM E-score (8-mer binding enrichment) (E-score (-0.5 to 0.5)); higher = stronger / more preferred TF binding
Conditions: protein concentration: 200 nM; construct: GST-full length
Protocol: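 Universal 'all 10-mer' protein binding microarrays (Agilent AMADID 015681) probed with GST-tagged S. cerevisiae TFs (full-length or DBD) made by in vitro transcription/translation (PURExpress), about 100-200 nM. Bound TF was detected with fluorescent anti-GST. Each ungapped 8-mer (which stands for itself and its reverse complement) is scored by the PBM enrichment score (E-score), a modified Wilcoxon-Mann-Whitney statistic from -0.5 to +0.5, computed with the Universal PBM Analysis Suite. Scale: above 0.35 generally sequence-specific binding.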

First: ACTGAAGA
Second: AAACGTTA
The “PBM E-score” value of the first is lower: 0.0507 for the first, 0.3 for the second.

Compared with AAACGTAG, CAACGTAC is lower in “PBM E-score” value: 0.393 for the first, 0.326 for the second.

Going from AAACGTTT to AAACGTAT, the “PBM E-score” value rises from 0.275 to 0.429.

First: AAACGTGC
Second: AAACGTGT
The “PBM E-score” value of the first is lower: 0.231 for the first, 0.288 for the second.

First: AAACGTAA
Second: AAACGTAC
The “PBM E-score” value of the first is higher: 0.462 for the first, 0.37 for the second.

First: AACCGTAA
Second: AAGCGTAG
The “PBM E-score” value of the first is higher: 0.0957 for the first, -0.0528 for the second.

Compared with GGATTCAC, CATCTCGC is higher in “PBM E-score” value: -0.215 for the first, -0.129 for the second.

First: AGTCCGTA
Second: TATAGAAA
The “PBM E-score” value of the first is lower: -0.218 for the first, 0.0683 for the second.

Compared with AGCTTTGG, ATAAAACC is higher in “PBM E-score” value: -0.172 for the first, -0.0531 for the second.

Compared with AGACAGTG, GTCTCCTA is higher in “PBM E-score” value: -0.112 for the first, 0.0919 for the second.

First: GACCTCGC
Second: GAGAAACC
The “PBM E-score” value of the first is higher: -0.122 for the first, -0.146 for the second.

Going from TACCATCA to TCACGTGA, the “PBM E-score” value rises from -0.0837 to 0.336.

Going from GCACGTAC to GCACGTAA, the “PBM E-score” value rises from 0.34 to 0.459.

Compared with TCACGTAA, TCCCGTAA is lower in “PBM E-score” value: 0.472 for the first, 0.11 for the second.

Going from GCTCGTAA to TCAAACGA, the “PBM E-score” value falls from 0.231 to 0.102.

Going from CTTTGGGC to AGAGGGCT, the “PBM E-score” value falls from -0.121 to -0.406.

Going from GGTAAATA to CCGACCAC, the “PBM E-score” value falls from 0.0846 to -0.182.

Going from CACGTGTA to CACGTGTC, the “PBM E-score” value falls from 0.399 to 0.357.

Compared with GTCGTGTA, GACGTGTA is higher in “PBM E-score” value: 0.169 for the first, 0.374 for the second.

Compared with CGCGTGTA, AACGTGTA is higher in “PBM E-score” value: 0.227 for the first, 0.247 for the second.

Compared with AGGTTAAA, CTCCTTGA is lower in “PBM E-score” value: -0.104 for the first, -0.159 for the second.

First: CGCCAGGC
Second: AAGGTTGT
The “PBM E-score” value of the first is lower: -0.227 for the first, 0.00278 for the second.

Compared with CTAATTGC, GACGAATA is higher in “PBM E-score” value: 0.104 for the first, 0.297 for the second.

Compared with TACGAATA, CACGAATA is lower in “PBM E-score” value: 0.383 for the first, 0.265 for the second.

Compared with CTAAGATA, CGCACGTC is higher in “PBM E-score” value: -0.023 for the first, 0.333 for the second.

First: GGCACGCA
Second: CGCACGTA
The “PBM E-score” value of the first is lower: -0.00979 for the first, 0.408 for the second.

Going from GGCACGTA to CGCACGCA, the “PBM E-score” value falls from 0.395 to 0.211.

Compared with GGCACGGA, CGAGTTCA is higher in “PBM E-score” value: -0.233 for the first, 0.00744 for the second.

First: CAGACCGC
Second: CGTCATGC
The “PBM E-score” value of the first is lower: -0.156 for the first, 0.469 for the second.

Going from AGTCATGC to CGTCATGA, the “PBM E-score” value rises from -0.0777 to 0.471.

Going from AGTCATGA to GGTCATGA, the “PBM E-score” value rises from 0.0664 to 0.111.

Going from CCTCATGC to GGCAGATA, the “PBM E-score” value rises from -0.142 to -0.0846.

Going from AATCGTTA to CGAAGGGC, the “PBM E-score” value falls from 0.23 to -0.104.

Going from CTGTATGA to GTACCCCA, the “PBM E-score” value falls from -0.0143 to -0.19.

Going from CTAGGGAG to CCAGTACG, the “PBM E-score” value rises from -0.148 to 0.215.

Going from AAGGGAGG to ACGTAGTA, the “PBM E-score” value rises from -0.244 to 0.446.

Compared with ACGTAGTG, AGGTAGTG is lower in “PBM E-score” value: 0.452 for the first, -0.0666 for the second.

Compared with CCGTAGTA, ACGTAGTC is higher in “PBM E-score” value: -0.0427 for the first, 0.425 for the second.

First: ACTTAGTC
Second: GCGTAGTA
The “PBM E-score” value of the first is lower: -0.15 for the first, 0.279 for the second.

Going from ACTTAGTG to CCGTAGTC, the “PBM E-score” value falls from 0.00172 to -0.266.

First: AACAGGGT
Second: AGCCGCAG
The “PBM E-score” value of the first is higher: -0.192 for the first, -0.223 for the second.

Going from ACCTGTGA to CCGGATTC, the “PBM E-score” value falls from 0.115 to -0.0976.

Compared with CTTCGCGC, CAGATGGA is lower in “PBM E-score” value: 0.217 for the first, -0.0703 for the second.

Going from AGTATTAC to CGTATTAC, the “PBM E-score” value rises from 0.331 to 0.387.

Going from CGTATTAG to GGTATTAC, the “PBM E-score” value falls from 0.382 to 0.204.

First: AGTATTAG
Second: TGTATTAA
The “PBM E-score” value of the first is lower: 0.00871 for the first, 0.182 for the second.

Compared with CGTATTAA, AGTATTAA is lower in “PBM E-score” value: 0.362 for the first, 0.261 for the second.

Compared with CATATTAG, CGTTCTAA is lower in “PBM E-score” value: 0.203 for the first, 0.131 for the second.

Going from AGTTGGTG to ACCCATAA, the “PBM E-score” value falls from -0.0352 to -0.118.

First: GGCCTCAC
Second: AGAGCACC
The “PBM E-score” value of the first is higher: -0.0829 for the first, -0.328 for the second.

Compared with ACCTTGTG, CACCTGTC is lower in “PBM E-score” value: -0.0718 for the first, -0.232 for the second.

Going from ATATGACG to ACATGACA, the “PBM E-score” value falls from 0.477 to 0.217.

Going from ATATGACA to CCATGACC, the “PBM E-score” value falls from 0.243 to -0.0889.

Compared with CCATGACA, ACATGACT is lower in “PBM E-score” value: 0.163 for the first, -0.0468 for the second.

Compared with ACATGACG, CCATGACG is higher in “PBM E-score” value: 0.474 for the first, 0.475 for the second.

First: ATATGACC
Second: TCATTTCA
The “PBM E-score” value of the first is lower: 0.00457 for the first, 0.181 for the second.

First: AGAGCAGC
Second: CTACGTTA
The “PBM E-score” value of the first is lower: -0.173 for the first, 0.406 for the second.

Going from ATACGTTA to CCACGTTA, the “PBM E-score” value falls from 0.436 to 0.289.

First: GCACGTTA
Second: ATGCGTTA
The “PBM E-score” value of the first is higher: 0.274 for the first, 0.247 for the second.

First: GTACGTTA
Second: CAACGTTA
The “PBM E-score” value of the first is higher: 0.395 for the first, 0.257 for the second.

Going from CTACGTTC to GTACGGTA, the “PBM E-score” value falls from 0.272 to 0.207.

First: ATACGTTC
Second: AGACGTTC
The “PBM E-score” value of the first is higher: 0.374 for the first, 0.125 for the second.

Compared with ACACGTTA, AGCAGGGC is lower in “PBM E-score” value: 0.318 for the first, -0.225 for the second.

Going from AGACTACA to ATGCTAAT, the “PBM E-score” value rises from -0.158 to 0.209.

Compared with AAGATGCT, AAGAAAAG is higher in “PBM E-score” value: -0.0361 for the first, -0.011 for the second.

First: GGAGGCCC
Second: AGCCCCCC
The “PBM E-score” value of the first is higher: -0.241 for the first, -0.355 for the second.

First: ACCAACAA
Second: AGATGCAC
The “PBM E-score” value of the first is higher: 0.147 for the first, -0.0198 for the second.

Going from AAACGTTG to ACACGTTG, the “PBM E-score” value rises from 0.112 to 0.188.

Compared with ATACGTTG, ATCTCTAC is lower in “PBM E-score” value: 0.391 for the first, 0.106 for the second.

Going from CCCAGCGC to CCGTACTA, the “PBM E-score” value rises from -0.229 to 0.00949.

Compared with ACGTACTC, AGGTACTG is lower in “PBM E-score” value: 0.432 for the first, -0.125 for the second.

Compared with ACGTACTA, AGGTACTC is lower in “PBM E-score” value: 0.426 for the first, -0.109 for the second.

Compared with ACGTACTG, ATGTACTG is lower in “PBM E-score” value: 0.412 for the first, -0.0689 for the second.

Compared with CCGTACTC, GCGTACTA is higher in “PBM E-score” value: -0.132 for the first, 0.232 for the second.

Going from GGGATAGA to CTGGGCTA, the “PBM E-score” value falls from -0.0751 to -0.317.

Compared with AGATACGA, CCCTGGAC is lower in “PBM E-score” value: 0.208 for the first, -0.188 for the second.

First: CAACGCAG
Second: GTAACTTA
The “PBM E-score” value of the first is lower: -0.0699 for the first, 0.262 for the second.

Compared with ACATACGG, ACATACGC is higher in “PBM E-score” value: 0.0483 for the first, 0.28 for the second.

Compared with AAATACGT, AAATACGA is lower in “PBM E-score” value: 0.463 for the first, 0.302 for the second.

Compared with ACATACGT, AAATACGC is lower in “PBM E-score” value: 0.459 for the first, 0.315 for the second.

First: TCGAGTCA
Second: AGGTGCTA
The “PBM E-score” value of the first is higher: -0.00474 for the first, -0.0841 for the second.

First: ACCCGTGA
Second: CGCCACAG
The “PBM E-score” value of the first is higher: 0.0498 for the first, -0.198 for the second.

First: CAACCCAC
Second: GATCAAAA
The “PBM E-score” value of the first is lower: 0.011 for the first, 0.0898 for the second.

Compared with ATCATGAA, ATCATGAC is higher in “PBM E-score” value: 0.126 for the first, 0.407 for the second.

First: GTCATGAC
Second: ATCATGAG
The “PBM E-score” value of the first is higher: 0.392 for the first, 0.211 for the second.

Going from GTCATGAA to CTCATGAC, the “PBM E-score” value rises from 0.221 to 0.285.
